Calls of active or inactive are those of the source. Rule for the calls: active = hit-call score of the fitted dose curve at least 0.9, where 1 is the maximum; inactive = score below 0.9.

Sequence of Broad substrate specificity ATP-binding cassette transporter ABCG2 (Homo sapiens) (Q9UNQ0 whole entry, looked up): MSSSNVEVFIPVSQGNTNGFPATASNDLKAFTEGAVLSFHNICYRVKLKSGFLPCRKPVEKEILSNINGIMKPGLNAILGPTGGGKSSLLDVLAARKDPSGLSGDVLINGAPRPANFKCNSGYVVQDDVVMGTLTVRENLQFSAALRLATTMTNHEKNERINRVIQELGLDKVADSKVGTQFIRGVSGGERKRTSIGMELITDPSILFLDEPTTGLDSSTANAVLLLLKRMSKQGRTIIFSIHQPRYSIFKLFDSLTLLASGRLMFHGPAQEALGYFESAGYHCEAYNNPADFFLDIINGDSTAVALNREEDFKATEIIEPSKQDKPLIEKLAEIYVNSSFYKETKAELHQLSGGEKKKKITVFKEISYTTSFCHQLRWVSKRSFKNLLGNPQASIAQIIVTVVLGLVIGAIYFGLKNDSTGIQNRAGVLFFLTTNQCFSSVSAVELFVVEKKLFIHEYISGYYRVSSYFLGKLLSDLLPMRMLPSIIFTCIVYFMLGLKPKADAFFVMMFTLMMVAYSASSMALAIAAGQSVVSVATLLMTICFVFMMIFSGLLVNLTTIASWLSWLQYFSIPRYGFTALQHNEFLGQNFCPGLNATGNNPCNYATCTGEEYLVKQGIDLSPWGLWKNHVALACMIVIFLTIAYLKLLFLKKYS

Read-out in this assay: Broad substrate specificity ATP-binding cassette transporter ABCG2 (Homo sapiens) (UniProt Q9UNQ0)
The assay is described as follows: LTEA_HepaRG_ABCG2: Life Technologies and Expression Analysis (LTEA) Assay for ABC Transporter (ABCG2) using HepaRG (AID 2283465). To be noted: mRNA level, 48 h; actives raise or lower the signal. The method in brief:
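ABCG2 transcript was quantified by TaqMan qRT-PCR against three housekeeping genes in HepaRG cells. Cells were treated in duplicate for 48 h across an 8-point half-log series up to 100 uM, with 0.5% DMSO vehicle. Gain or loss versus DMSO was fit.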
Turning to `CCNc1nc(Cl)nc(NC(C)(C)C#N)n1`, the outcome was inactive.

On to `CNC(=O)ON=C(C)SC`, for which the compound was called inactive. The AC50 is the midpoint of the concentration-response curve, whichever way the signal moves. As to `Nc1c(Cl)cc([N+](=O)[O-])cc1Cl`, the half-maximal activity concentration (AC50) was 80.4 µM (active). Consider `CC(COc1ccc(Oc2ccccc2)cc1)Oc1ccccn1` (centres undefined), for which the half-maximal activity concentration (AC50) is 20.6 µM (active).

As to `C#CC(C)(C)NC(=O)c1cc(Cl)cc(Cl)c1`, the compound was classed as inactive. Take `CCCSP(=O)(OCC)Oc1ccc(Br)cc1Cl` (centres undefined): the outcome was inactive. Regarding `FC(F)C(F)(F)OCC(Cn1cncn1)c1ccc(Cl)cc1Cl` (centres undefined), the AC50 was 15 µM (active). Same read-out and setting: the result for `C[Si](Cn1cncn1)(c1ccc(F)cc1)c1ccc(F)cc1` reads 16.3 µM (active). For the compound `CCOP(=S)(OCC)Oc1cc(C)nc(C(C)C)n1`, the call was inactive. `CCCCN(CC)c1c([N+](=O)[O-])cc(C(F)(F)F)cc1[N+](=O)[O-]`: the compound was called inactive. `C#CCC1=C(C)C(OC(=O)C2C(C=C(C)C)C2(C)C)CC1=O` (centres undefined): the half-maximal activity concentration (AC50) was 9.87 µM (active). As for `CCOP(=S)(OCC)Oc1ccc([N+](=O)[O-])cc1`, the result was inactive.

Take `CCCSP(=O)(OCC)SCCC`: the result was inactive. Regarding `Cc1ccn2nc(S(=O)(=O)Nc3c(F)cccc3F)nc2n1`, the call was inactive.

(Values after PubChem BioAssay (EPA / NIEHS).)
